High-throughput results deposited in PubChem BioAssay by National Center for Advancing Translational Sciences (NCATS).
Shown are actives, neighbours in structure and some others; about 11% of the full set was active somewhere.
AmpC inh no detg = inhibitors of E. coli AmpC beta-lactamase without detergent. P00811. Potency, µM (highest dose often 57.1 µM), without a hit: at the highest dose activity change, negative = inhibition, usual class: inhibitors. AmpC nitrocefin hydrolysis, absorbance 480 nm, 0.0001% Triton. 330,000 compounds, 0.52% hits;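 further: plate controls were no compound for no effect and no enzyme for full effect; nearly all actives have a fitted effect of over 20% in size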
Target sequence (P00811 whole entry, looked up): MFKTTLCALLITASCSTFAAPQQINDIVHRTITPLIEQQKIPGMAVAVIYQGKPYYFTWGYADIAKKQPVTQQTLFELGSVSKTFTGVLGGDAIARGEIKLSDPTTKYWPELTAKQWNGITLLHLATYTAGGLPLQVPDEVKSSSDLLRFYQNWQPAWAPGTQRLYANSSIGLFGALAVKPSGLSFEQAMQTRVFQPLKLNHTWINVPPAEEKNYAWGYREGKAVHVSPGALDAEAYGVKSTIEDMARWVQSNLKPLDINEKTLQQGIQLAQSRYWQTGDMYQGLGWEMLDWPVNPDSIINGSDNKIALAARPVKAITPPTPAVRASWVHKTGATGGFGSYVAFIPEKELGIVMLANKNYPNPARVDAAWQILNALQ
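20 mM phosphate pH 7.0 + 0.01% (detergent screen) or 0.0001% Triton X-100; 5.3 nM AmpC reagent; cpd preinc 15 min RT; nitrocefin (800 uM stock) to start; A480 q20 s × 4 min; Activity was normalised to no-enzyme and no-compound control wells.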
Pf growth 96h = P. falciparum growth inhibition at 96 hours; P. falciparum luciferase reporter growth, 96 h; Potency, µM (top dose mostly 28.7 µM), inactives show top-dose activity change, negative = inhibition, usual class: inhibitors; 320,000 compounds, 6.9% hits; AID 504834
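96 h incubation, 37 C, 5% CO2, of luciferase-reporter P. falciparum-infected RBCs (2% hematocrit, 0.05% parasitemia final) with test compounds; endpoint luminescence.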
AMA1-RON2 inh = AMA1-RON2 (P. falciparum) interaction inhibition | AlphaScreen AMA1-biotinylated RON2 peptide binding | Potency, µM (highest dose often 58.2 µM), without a hit: at the top dose activity change, negative = inhibition, usual class: inhibitors | 360,000 compounds, 0.2% hits;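 further: 0% = vehicle wells and -100% = peptide control; nearly all actives have a fitted effect of over 45% in size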
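AMA1 (3D7) with his tag at 25 nM final met compounds first, then biotinylated RON2 peptide at 25 nM; detection used donor plus acceptor beads, 10 µg/mL apiece, read by AlphaScreen after 30 min at room temperature.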
Pf growth 48h = P. falciparum growth inhibition at 48 hours (one generation) | Potency, µM (doses to about 28.7 µM), for the others: at the highest dose activity change, negative = inhibition, usual class: inhibitors | 310,000 compounds, 5.9% hits | P. falciparum luciferase growth in erythrocytes, 48 h
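Growth was read as firefly luciferase luminescence after a 48 h, 37 C, 5% CO2 exposure of compounds to reporter-bearing P. falciparum cultures (0.1% parasitemia, 2% hematocrit final) in Albumax-supplemented RPMI 1640.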
HCV inh = HCV inhibition. Huh7.5.1 HCVcc-Cre infection, luciferase reporter, 44 h. Potency, µM (doses to about 41.8 µM), for the others: top-dose activity change, negative = inhibition, most hits filed as inhibitors. 340,000 compounds, 3.4% hits. AID 651820
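A cell-based infection assay in which seeded cells (1,000 per well) receive test compound after 4 h, are inoculated with HCVcc-Cre at approximately 0.5 moi, and are incubated 44 h before luminescence detection.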
AmpC inh detg = blocks E. coli AmpC beta-lactamase in detergent assay; P00811; AmpC hydrolysis of nitrocefin, absorbance 480 nm, 0.01% Triton; Potency, µM (highest dose often 114 µM), for the others: at the highest dose activity change, negative = inhibition, usual class: inhibitors; 370,000 compounds, 0.041% hits;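 further: 0% = no-compound wells and -100% = no-enzyme wells; nearly all actives have a fitted effect of over 25% in size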
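AmpC (5.3 nM in the dispensed reagent) in 20 mM phosphate pH 7.0 with 0.01% (detergent screen) or 0.0001% Triton X-100 was preincubated with compounds for 15 min at room temperature. Nitrocefin was then added from an 800 uM solution, and hydrolysis was followed at 480 nm.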
Numbers without * were called inactive; [ ] = another dose, or the depositor's remark. The call rests on the fitted dose curve; in most records, active means well fitted curve in the direction sought with a large enough effect; inconclusive means small, poorly fitted or top-dose-only effect, or another doubt; inactive means no such curve, though single readings can be large; an effect the other way counts as inactive or inconclusive. Unless noted, on the % scale 0 is the no-effect control and ±100 the full control effect; potency means the concentration at half of the fitted maximal effect.

For O=C(NC(=S)NC1CCSC1=O)c1ccc([N+](=O)[O-])cc1 (stereo unspecified) the results were AmpC inh no detg -38%, Pf growth 96h 10µM*, Pf growth 48h 25% and AmpC inh detg 0%.
COc1ccccc1CNC(=O)CSc1nc2nc(C)c(Cc3ccccc3Cl)c(C)n2n1 was read as AmpC inh detg 5%.
`CC(C)C[C@H]1CN(CCCC[C@H]2CNC(=O)C(=O)N2CC2CCCCC2)C(=O)C(=O)N1CCc1ccc(O)cc1` gave AMA1-RON2 inh 3%.
`Cc1ccc(S(=O)(=O)N2CCN(C(=O)c3ccc(N4CCCC4)c([N+](=O)[O-])c3)CC2)cc1` gave AmpC inh no detg 55%, Pf growth 96h 8.3µM*, AMA1-RON2 inh inconclusive, Pf growth 48h inconclusive, HCV inh -24% and AmpC inh detg -5%.
Cc1nn2c(-c3cccc(NC(=O)c4ccccc4)c3)nnc2c2ccccc12 was read as AmpC inh detg 28%.
CCOC(=O)c1ccccc1NS(=O)(=O)c1ccc(OCC)cc1 was read as AmpC inh no detg -20%, Pf growth 96h 9.3µM*, AMA1-RON2 inh 16%, HCV inh inconclusive and AmpC inh detg -6%.
Screening O=[N+]([O-])c1ccc(N2CCOCC2)c2cccnc12 returned AmpC inh no detg -14%, Pf growth 96h 15%, AMA1-RON2 inh 2%, Pf growth 48h inconclusive, HCV inh -4% and AmpC inh detg -2%.
`CCN(CC)Cc1ccccc1CNC(=O)c1cccc(S(=O)(=O)Nc2ccc3c(c2)OCO3)c1` gave AmpC inh no detg -6%, Pf growth 96h inconclusive, AMA1-RON2 inh 0%, Pf growth 48h 9.3µM*, HCV inh inconclusive and AmpC inh detg 1%.
Screening O=C(O)COCC(=O)N1CCCN(c2ccc(C(F)(F)F)cn2)CC1 returned AmpC inh no detg -8%, Pf growth 96h 25%, AMA1-RON2 inh -12%, Pf growth 48h 0%, HCV inh 10% and AmpC inh detg -21%.
For Oc1ccccc1-c1nc(NCC2CCCO2)c2ccccc2n1 (stereo unspecified) the results were AmpC inh no detg 3%, Pf growth 96h 10µM*, AMA1-RON2 inh -8%, Pf growth 48h inconclusive, HCV inh 13µM* and AmpC inh detg -1%.
Screening CC1CN(S(=O)(=O)c2cccc(C(=O)N(CCc3ccccc3)Cc3ccccc3)c2)CC(C)O1 (stereo unspecified) returned AmpC inh no detg 223%, Pf growth 96h inconclusive, AMA1-RON2 inh 15%, Pf growth 48h 2.9µM*, HCV inh inconclusive and AmpC inh detg 5%.
For O=C(Nc1ccccc1-c1ccccc1)C(c1ccccc1)c1ccccc1 the results were AmpC inh no detg -57%, Pf growth 96h 1.7µM*, AMA1-RON2 inh 26%, Pf growth 48h inconclusive, HCV inh inconclusive and AmpC inh detg inconclusive.
Screening COc1cc(/C=C2\SC(=O)NC2=O)ccc1Oc1ccc([N+](=O)[O-])cc1[N+](=O)[O-] returned AmpC inh no detg inconclusive, Pf growth 96h 91%, AMA1-RON2 inh -9%, Pf growth 48h inconclusive, HCV inh -5% and AmpC inh detg -2%.
COc1ccc(CCNC(=O)Cn2cc(C(=O)c3ccccc3)c(=O)c3ccc(C)nc32)cc1OC was read as AmpC inh detg 19%.
Screening CCCCCCOC(=O)Cc1c(C)nc(-c2ccccc2)[nH]c1=O returned AmpC inh no detg -20%, Pf growth 96h inconclusive, AMA1-RON2 inh 6%, Pf growth 48h 2.3µM*, HCV inh 8% and AmpC inh detg -8%.
`CCOC(=O)c1ccc(N2CCCCC2)c(NS(=O)(=O)c2ccc(C)cc2)c1` gave AmpC inh no detg -5%, Pf growth 96h 1µM*, AMA1-RON2 inh -11%, Pf growth 48h 2.3µM*, HCV inh inconclusive and AmpC inh detg -7%.
For Cc1cc(Cl)c2oc(C(=O)N(C)CCc3cnn(C)c3)c(C)c2c1 the results were AmpC inh no detg 118%, Pf growth 96h 10µM*, AMA1-RON2 inh -2%, Pf growth 48h -1%, HCV inh inconclusive and AmpC inh detg 1%.
For O=C(Nc1ccccc1C(F)(F)F)Nc1c[nH]c(=O)[nH]c1=O the results were AmpC inh detg -4%.
For Nc1cc(-c2ccc(Cl)cc2)nn1-c1ccccc1 the results were AmpC inh no detg -27%, Pf growth 96h 204%, AMA1-RON2 inh -2%, Pf growth 48h 231%, HCV inh -2% and AmpC inh detg 2%.
Screening CC(=O)Nc1nc(C)nc(-c2ccccc2OC(C)=O)n1 returned AmpC inh no detg -7%, Pf growth 96h inconclusive, AMA1-RON2 inh 6%, Pf growth 48h 20%, HCV inh inconclusive and AmpC inh detg 2%.
CCOC(=O)c1c(NC(=O)CSc2cn(CCNC(=O)c3c(F)cccc3F)c3ccccc23)sc2c1CCCC2 was read as AmpC inh detg 1%.
Screening CC(C)C1(C)C(=O)N=C2c3ccccc3C(=O)N21 (stereo unspecified) returned AmpC inh no detg -11%, Pf growth 96h 12µM*, AMA1-RON2 inh -6%, Pf growth 48h 3%, HCV inh 9% and AmpC inh detg 7%.
For COc1ccccc1CCNC(=O)c1cc(C2CC2)nc2c1cnn2C(C)C the results were AmpC inh no detg -12%, Pf growth 96h 10µM*, AMA1-RON2 inh -7%, Pf growth 48h inconclusive, HCV inh 8.9µM* and AmpC inh detg -10%.
Screening Cn1cc(C(=O)NCc2ccc(F)cc2)c(=O)c2cc(S(=O)(=O)N3CCCCC3)ccc21 returned AmpC inh no detg 4%, Pf growth 96h -25%, AMA1-RON2 inh 8%, Pf growth 48h 15µM*, HCV inh inconclusive and AmpC inh detg 1%.
Screening O=C(c1ccc(S(=O)(=O)N2CCCC2)cc1)N1CCCCCC1 returned AmpC inh no detg 4%, Pf growth 96h -3%, AMA1-RON2 inh -12%, Pf growth 48h inconclusive, HCV inh 8% and AmpC inh detg -1%.
Screening COCCOC(=O)c1c(NC(=O)CN2c3ccccc3CC2C)sc(C(N)=O)c1C (stereo unspecified) returned AmpC inh no detg 125%, Pf growth 96h inconclusive, AMA1-RON2 inh 31%, Pf growth 48h 12µM*, HCV inh inconclusive and AmpC inh detg 1%.
For Cc1cc(C)n(-c2nnc(C)n2/N=C/c2ccccc2OCc2ccccc2Cl)n1 the results were AmpC inh no detg 122%, Pf growth 96h -23%, AMA1-RON2 inh -2%, Pf growth 48h inconclusive, HCV inh 8% and AmpC inh detg -4%.
For CCOC(=O)c1ccccc1NC(=O)Cc1c(C(=O)O)c(C)cn1C the results were AmpC inh detg -7%.
Cn1c(C(=O)N2CCN(c3cccc(C(F)(F)F)c3)CC2)cc2sccc21 was read as AmpC inh no detg 76%, Pf growth 96h 9.3µM*, AMA1-RON2 inh inconclusive, Pf growth 48h 4%, HCV inh inconclusive and AmpC inh detg inconclusive.
